Data as given in ChEMBL document CHEMBL4513216, “Probing the Open Global Health Chemical Diversity Library for Multistage-Active Starting Points for Next-Generation Antimalarials” (ACS Infect Dis, 2020).
Out of some 69,000 compounds screened, about 8,600 (12%) showed an effect of 50% or more. The sample as a whole holds a higher share of strong results than the screen did.

These compounds were tested on Plasmodium berghei (assay: Screen against P. berghei liver stage (PbLuc), transformed with Luciferase, at 10uM). Details: tested at 10 uM.
Type: functional, HepG2
CC(C)N1CCN(C(=O)C(C)n2cncn2)CC1 (centres undefined) was tested, and the INHIBITION was 19.6%.
Work on CCc1cnc(CN2CCC(N(C)Cc3noc(C4CC4)n3)C2)o1 (centres undefined) yielded an INHIBITION of 23.4%.
Cc1ccc(CC(=O)N(CC2CN(C)CCO2)c2nccs2)cn1 (centres undefined) was tested, and the INHIBITION was 11.9%.
CC(=O)N1CCC(NS(=O)(=O)c2cccnc2)CC1 gave an INHIBITION of 69.3%.
Work on O=C(O)Cc1cn2cc(C(F)(F)F)ccc2n1 yielded an INHIBITION of 7.38%.
Cc1ccccc1OCC(=O)NCC(c1ccc(N(C)C)cc1)N(C)C (centres undefined) gave an INHIBITION of 27.5%.
In the case of Cn1ccnc1CN1CCN(Cc2ccccc2)[C@@H]2CS(=O)(=O)C[C@@H]21, the INHIBITION is reported as 46.7%.
In the case of O=C(C1COCCO1)N1CCN(CC(F)(F)F)c2ccccc21 (centres undefined), the INHIBITION is reported as -8.22%.
Work on Cc1cccc2c1cnn2CCCNC(=O)C(C)C yielded an INHIBITION of 0.139%.
O=C(C1CCCO1)N1CCC2(CC1)COCCN(Cc1ccncc1)C2 (centres undefined) gave an INHIBITION of 5.44%.
N#CC1(C(=O)N2CCCN(c3nccs3)CC2)CCCCC1 gave an INHIBITION of 11.45%.
COc1cc(C)c(C(C)Nc2ncc(C(N)=O)cc2Cl)cc1OC (centres undefined) was tested, and the INHIBITION was -37.7%.
With Cc1ccc(C(=O)N2C[C@@H](NS(C)(=O)=O)[C@H](C(C)C)C2)cc1O the INHIBITION was 18%.
Compound Cc1nc[nH]c1-c1nccn1CCN1CCOC1=O has an INHIBITION of 55.5%.
Cn1cc(C(O)CNC(=O)c2cc(Br)ccc2Cl)cn1 (centres undefined) showed an INHIBITION of 19.8%.
Compound O=C(NC1CCC1)[C@@H]1CCO[C@@H]2CCN(CCc3ccccc3)C[C@H]21 has an INHIBITION of 53.5%.
Compound O=S(=O)(C1CC1)N1CCC2(CN(c3ncccn3)C2)C1 has an INHIBITION of 54.8%.
CC(=O)N1CCN(CCNS(=O)(=O)c2ccc(F)c(F)c2)CC1 gave an INHIBITION of -35.1%.
CCOC(=O)NCc1nn(CCN2CCCC2)c(=O)c2ccccc12 showed an INHIBITION of 48.8%.
Compound Cc1ccoc1C1=NNC(=CN2CCn3c(C)nnc3C2)O1 has an INHIBITION of -21.7%.
For CCn1nc(C)c(NC(=O)CCn2ncc3cc(C)ccc32)c1C, the INHIBITION was 50.7%.
O=c1[nH]cnc2[nH]c(N3CCOCC3)nc12 showed an INHIBITION of 31.8%.
With O=C(NCCN1CCNC1=O)c1cc(-c2ccc(O)cc2)n[nH]1 the INHIBITION was 10.7%.
With Cn1cc(CN2CCCC3(COCCN(c4cccnc4)C3)C2)cn1 (centres undefined) the INHIBITION was 32.2%.
Work on O=C(c1n[nH]c(=O)c2ccccc12)N1CCCC1Cn1cccn1 (centres undefined) yielded an INHIBITION of 45.9%.
With CNC(=O)[C@@]12CCO[C@@H]1CCN(S(=O)(=O)c1cc(C)cc(C)c1)C2 the INHIBITION was 54.4%.
Compound Clc1cc(CN2CCCC2Cn2cncn2)c2ncccc2c1 (centres undefined) has an INHIBITION of 22.9%.
CC(C(=O)Nc1ccc(N2CCCCC2)nc1)n1cncn1 (centres undefined) gave an INHIBITION of 28.8%.
Compound O=C(Cn1cc(-n2cccc2)cn1)NCC1CCC1 has an INHIBITION of 55.6%.
Compound CCOCC1CN(C(=O)c2ccco2)Cc2cnn(C)c21 (centres undefined) has an INHIBITION of 18.4%.
In the case of Cc1nc(-c2ccc(F)cc2)cc(C2CCNCC2)n1, the INHIBITION is reported as 54.5%.
Compound CC(C)CCN1CCc2cc(C(=O)N(C)C)c(NCC3CC3)nc2CC1 has an INHIBITION of -35%.
In the case of O=S(=O)(Cc1ccccc1)NCc1nnc2n1CCC2, the INHIBITION is reported as -12.4%.
CN(Cc1ccsc1)C(=O)CN1CCOC(Cn2cccn2)C1 (centres undefined) was tested, and the INHIBITION was 33%.
In the case of CC1=N[C@@]2(CC[C@@H]3CN(CC(=O)N(C)C)C[C@@H]32)C(=O)N1CC(C)C, the INHIBITION is reported as -6.32%.
For COc1ccc(-c2nccn2CCN2CCCCC2)c(OC)c1OC, the INHIBITION was 55%.
Cc1ccc(C(N)c2cccc(S(C)(=O)=O)c2)cc1 (centres undefined) showed an INHIBITION of 38.7%.
With COc1ccccc1OCCNCc1c(C(C)C)nn(C)c1N(C)C the INHIBITION was 31.3%.
Work on COCCN(Cc1sccc1C)Cc1nccn1CCOC yielded an INHIBITION of 16.9%.
Work on CCn1cc(CN2CCCC(COc3ccccc3F)C2)cn1 (centres undefined) yielded an INHIBITION of 69.3%.
Compound CNC(=O)c1sccc1S(=O)(=O)Nc1ccc(C)cc1 has an INHIBITION of 61.1%.
With CO[C@@H]1CC[C@@H](NC(=O)c2ccc(OCCN3CCCC3)cc2)[C@H]1O the INHIBITION was 34.25%.
With Cc1ccnn1CCC(=O)N1CCN(C2CCc3ccccc3C2)CC1 (centres undefined) the INHIBITION was -5.08%.
With CC(C)(C)CN1CC(O)CN(C(=O)c2cccc(C(F)(F)F)c2)CC1=O (centres undefined) the INHIBITION was 60.8%.
Compound CC(c1cccnc1)N1CCN(CCCC#N)CC1 (centres undefined) has an INHIBITION of 41.4%.
In the case of CN(Cc1cn(-c2ccccc2)nn1)C1CCCN(c2cccnn2)C1 (centres undefined), the INHIBITION is reported as -9.76%.
CC(C)Oc1ncnc2c1CCN(Cc1ccoc1)CC2 was tested, and the INHIBITION was 8.85%.
CC[C@@]1(O)CCN(CCCOc2ccc(C(N)=O)cc2)C[C@H]1O was tested, and the INHIBITION was 50.5%.
Compound Cc1nc(C2(O)CCCNCC2)sc1CCOc1ccc(F)c(F)c1 (centres undefined) has an INHIBITION of 46%.
In the case of CO[C@@H]1CN(S(=O)(=O)c2cn(C)cn2)[C@@H]2CCCO[C@@H]21, the INHIBITION is reported as -66.7%.
c1ccc(Cn2cc(CNCC3CNc4ccnn4C3)cn2)cc1 (centres undefined) showed an INHIBITION of 9.54%.
In the case of Cc1ccccc1CN1CCCC1c1cncc(Nc2nncs2)n1 (centres undefined), the INHIBITION is reported as 22%.
CC(C)c1cc(NCC2(N(C)C)CCCC2)ncn1 showed an INHIBITION of 49.9%.
CC(C)c1nnc2n1CCN(Cc1ccc3c(c1)OCO3)CC2 gave an INHIBITION of 54.6%.
With CCNc1c(NC(=O)NCCOC)c(=O)oc2ccccc12 the INHIBITION was 69.9%.
In the case of Cc1ccc(C(C)N(C)Cc2nc3c(cnn3C)c(=O)[nH]2)cc1 (centres undefined), the INHIBITION is reported as 52.1%.
Work on COc1ncnc2c1CCN(C(=O)NCc1cccnc1)CC2 yielded an INHIBITION of -18.2%.
In the case of COc1cccc2ccc(CN3CCN(c4ccncc4)CC3)nc12, the INHIBITION is reported as 25.3%.
COCCN1C(=O)CCC12CCCN(Cc1nccs1)CC2 (centres undefined) gave an INHIBITION of 48.6%.
Work on Cc1ccccc1C1CCN(CCn2cc(-c3nccn3C)nn2)C1 (centres undefined) yielded an INHIBITION of 28%.
CC(C)c1ccc(C(C)N2CCCN(C(N)=O)CC2)cc1 (centres undefined) showed an INHIBITION of -18.7%.
For CCn1nccc1CNC(=O)NC1CCCCC1, the INHIBITION was 26.8%.
Compound O=C(CC1=CCCCC1)Nc1ncn(CC(=O)N2CCCCCC2)n1 has an INHIBITION of -18.4%.
NC(=O)NC(=O)CCSCc1coc(-c2cccc(Cl)c2)n1 gave an INHIBITION of 5.91%.
Work on CCOCC1CN(c2ncccn2)Cc2cnn(CC3CCOCC3)c21 (centres undefined) yielded an INHIBITION of 22.5%.
In the case of CCn1ccnc1CN1CCN(CCCS(C)(=O)=O)CC1C (centres undefined), the INHIBITION is reported as 8.31%.
Work on Fc1cccc(NCc2ncc[nH]2)c1 yielded an INHIBITION of 10.3%.
Cn1ccnc1CN1CCc2ncnc(N3CCCC(C#N)C3)c2CC1 (centres undefined) was tested, and the INHIBITION was 11.3%.
O=C(c1ccc[nH]1)N1CCc2nnc(Cn3cccc3)n2CC1 was tested, and the INHIBITION was -6.25%.
